Here are results for 17 compounds from PubChem BioAssay (Tox21).

Records with an inconclusive call do not appear. Unmarked numbers belong to inactive results. Activity calls are given as the source filed them. Calls come from the whole dose curve; as a rule, active = well fitted curve in the direction sought with a large enough effect in the repeat runs; inconclusive = weak or mixed curves; inactive = no such curve, though single readings can be large; an effect the other way counts as inactive or inconclusive.

A short description of experiment [1]: qHTS RealTime-Glo MT Cell Viability Assay in HepG2 cells - 40 hour (AID 1224870). Note: nearly all actives have a fitted effect of over 50% in size. The method in brief: (§1)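 HepG2 cells (600/well) mixed with RealTime-Glo MT reagent, settled 5 h at 37 C/5% CO2 before compound addition. Nonlytic NanoLuc luminescence from viable-cell prosubstrate reduction read repeatedly during 40 h treatment at 37 C.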
Background: In qHTS, concentration-response curves come from the screen itself.

The nature of experiment [2]: A CellTox Green Cytotoxicity Assay to monitor cytotoxicity in HEK293 cells - 40 hour (AID 1224871). Note: nearly all actives have a fitted effect of over 45% in size. Note: potency is the fitted concentration of half-maximal effect. The method in brief:
(§2)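 HEK293 cells, 600/well, were preincubated 5 hours and then exposed to compounds at 37 C for up to 40 hours. A cell-impermeant cyanine dye staining dead-cell DNA was read by fluorescence at 0, 8, 16, 24, 32 and 40 h time points.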

The nature of experiment [3]: qHTS RealTime-Glo MT Cell Viability Assay in HEK293 cells - 16 hour (AID 1224872). Note: top concentration of the series differs between compounds; nearly all actives have a fitted effect of over 50% in size. Put shortly:
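HEK293 cells were seeded at 600 cells/well together with NanoLuc luciferase and cell-permeant prosubstrate, preincubated 5 h at 37 C/5% CO2, then given compound in DMSO by pintool. Luminescence from viable-cell prosubstrate reduction was read repeatedly over 40 h.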

Experiment [4] is described as follows: qHTS RealTime-Glo MT Cell Viability Assay in HepG2 cells - 8 hour (AID 1224873). Note: nearly all actives have a fitted effect of over 55% in size. Put shortly:
as §1

Experiment [5] is described as follows: A CellTox Green Cytotoxicity Assay to monitor cytotoxicity in HEK293 cells - 24 hour (AID 1224875). Note: series mostly up to about 77 µM; nearly all actives have a fitted effect of over 45% in size. The method in brief: as §2
A short description of experiment [6]: A CellTox Green Cytotoxicity Assay to monitor cytotoxicity in HepG2 cells - 16 hour (AID 1224876). Note: nearly all actives have a fitted effect of over 45% in size. The method in brief:
(§3)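 HepG2 cells, 600/well, preincubated 5 h with CellTox Green dye, then exposed to Tox21 compounds in DMSO at 37 C for up to 40 h. Dead-cell DNA fluorescence read at the indicated time point.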

A short description of experiment [7]: A CellTox Green Cytotoxicity Assay to monitor cytotoxicity in HepG2 cells - 40 hour (AID 1224879). Note: nearly all actives have a fitted effect of over 40% in size. Put shortly: as §3
Experiment [8] in a line: A CellTox Green Cytotoxicity Assay to monitor cytotoxicity in HepG2 cells - 24 hour (AID 1224878). Note: nearly all actives have a fitted effect of over 45% in size. The method in brief:
as §3

Experiment [9] can be described thus: qHTS RealTime-Glo MT Cell Viability Assay in HEK293 cells - 40 hour (AID 1224874). Note: nearly all actives have a fitted effect of over 50% in size. Note: potency is the fitted concentration of half-maximal effect. The following applies: RealTime-Glo luminescence; max response: stronger effect = lower value. The method in brief: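 600 cells/well were plated with the nonlytic NanoLuc/prosubstrate reagent, pre-incubated 5 h, then given 23 nL of compound in DMSO. Incubation at 37 C for 40 h, with luminescence from viable-cell-reduced substrate read repeatedly from 0 h.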

A short description of experiment [10]: qHTS RealTime-Glo MT Cell Viability Assay in HepG2 cells - 32 hour (AID 1224877). Note: nearly all actives have a fitted effect of over 55% in size. The method in brief:
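HepG2 cells were seeded at 600 cells/well together with NanoLuc luciferase and a cell-permeant prosubstrate, preincubated 5 h at 37 C/5% CO2, then pin-dosed with compounds in DMSO. Nonlytic luminescence from viable cells was read at each time point.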
% is set by controls: 0 for no effect and ±100 for the full control effect.

As to `CCN(CCO)CCn1c(Cc2ccccc2)nc2c1c(=O)n(C)c(=O)n2C`, the Potency entry in [1], in [2], in experiment [3], in [5], in experiment [6] and in [7] was “inactive” throughout. Further, the result in experiment [4] was inactive.
Regarding `O=C(Cl)/C=C/C(=O)Cl`, the Potency result in experiment [1], in experiment [2], in experiment [3], in [5], in experiment [6] and in [8] was “inactive” in each case. Further, the call in [4] was inactive.
With `CCOC1Oc2ccc(OS(C)(=O)=O)cc2C1(C)C` (configuration not stated), the Potency result in experiment [1], in experiment [2], in experiment [5], in experiment [6], in experiment [10] and in [8] was “inactive” in each case. For the same compound, the Potency result in experiment [7] is “inactive”. For the same compound, the Potency in experiment [9] was 34.4 µM (active).
Turning to `S=C=S`, the Potency entry in [1], in experiment [3], in experiment [5], in experiment [6] and in [10] was “inactive” in each case. In addition, in experiment [4], the outcome was inactive. Also, the max response in experiment [9] is 6.94%.
Regarding `CC(C)(N)Cc1ccc(Cl)cc1`, the Potency entry in experiment [1], in experiment [2], in experiment [5], in [6], in [10] and in experiment [7] was “inactive” throughout. Besides, the compound was called inactive in experiment [4]. In addition, the max response in experiment [9] was 6.61%.
With `CN(C)C1CCCCC1`, the Potency entry in [1], in [2], in [5] and in [6] was “inactive” throughout. For the same compound, in experiment [4], the compound was classed as inactive.
With `C[C@H](CN1CCOCC1)C(C(=O)N1CCCC1)(c1ccccc1)c1ccccc1`, the Potency result in [1], in experiment [2], in experiment [5], in [6], in experiment [10] and in experiment [8] was “inactive” in each case. For the same compound, the result in experiment [4] was inactive.
Turning to `C/C=C/CC#N`, the Potency result in experiment [1], in [6], in [10] and in experiment [8] was “inactive” throughout. Moreover, the Potency in experiment [2] is 56.2 µM (active). Also, the max response in experiment [9] was 9.52%.
Consider `CC(C)(C)c1cc(O)ccc1O`, for which the Potency entry in experiment [1], in experiment [2], in experiment [5], in experiment [6], in [10] and in experiment [8] was “inactive” each time. Moreover, the Potency result in experiment [7] is “inactive”.
On to `CN(C)CCN(C)C`, for which the Potency result in [1], in [2], in experiment [5], in experiment [6], in experiment [8] and in experiment [7] was “inactive” each time. Besides, the compound was called inactive in experiment [4].
For the compound `O=P(O)(O)CN(CP(=O)(O)O)CP(=O)(O)O`, the Potency entry in experiment [1], in experiment [6], in experiment [10] and in experiment [8] was “inactive” throughout. Also, the cytotoxicity increase in experiment [2] was 32.5% [at 15.8 µM]. Further, in experiment [4], the call was inactive. For the same compound, the activity change in [5] was 29.5% [at 15.8 µM, stronger effect = higher value].
Take `NC(=O)OCCCc1ccccc1`: the Potency result in [1], in [2], in [5], in experiment [6], in [10] and in experiment [8] was “inactive” throughout. The Potency result in experiment [7] was “inactive”. For the same compound, the call in experiment [4] was inactive. In experiment [9], the max response was 2.14%.
In the case of `CCN[C@H](C)Cc1cccc(C(F)(F)F)c1`, the Potency result in experiment [1], in experiment [3], in experiment [5], in experiment [6], in experiment [10] and in experiment [8] was “inactive” each time. Besides, in [4], the call was inactive. For the same compound, the max response in experiment [9] was -6.31%.
In the case of `O=C(Cl)C(Cl)Cl`, the Potency entry in experiment [1], in experiment [2], in experiment [5], in experiment [6], in experiment [10] and in experiment [7] was “inactive” in each case. In addition, the compound was classed as inactive in [4].
As for `c1ccc2c(c1)CCNC2`, the Potency entry in experiment [1], in experiment [2], in experiment [5], in [6], in experiment [10] and in experiment [8] was “inactive” throughout. Moreover, in experiment [4], the result was inactive.
On to `CCCOC(=O)Cc1ccc(OCC(=O)N(CC)CC)c(OC)c1`, for which the Potency result in experiment [1], in [2], in experiment [5], in [6], in [8] and in [7] was “inactive” throughout. Further, the result in experiment [4] was inactive. Further, the max response in experiment [9] was -5.19%.
Turning to `CS(=O)(=O)c1ccc(C(=O)C2C(=O)CCCC2=O)c(Cl)c1COCC(F)(F)F`, the Potency entry in [1], in experiment [2], in experiment [5], in experiment [6], in [10] and in experiment [8] was “inactive” in each case. The compound was called inactive in [4].
